Bioassay records as filed in PubChem.
Shown are actives, neighbours in structure and some others; about 4% of the full set was active somewhere.
D1 ag = agonists of human D1 dopamine receptor; P21728; HEK293 T-REx D1 cells, calcium flux, agonist mode; activation, % at 2 µM; actives 1% (n = 360,000); in the data active = activation above about 30%; note: 0% is about no effect
Target sequence (P21728 whole entry, looked up): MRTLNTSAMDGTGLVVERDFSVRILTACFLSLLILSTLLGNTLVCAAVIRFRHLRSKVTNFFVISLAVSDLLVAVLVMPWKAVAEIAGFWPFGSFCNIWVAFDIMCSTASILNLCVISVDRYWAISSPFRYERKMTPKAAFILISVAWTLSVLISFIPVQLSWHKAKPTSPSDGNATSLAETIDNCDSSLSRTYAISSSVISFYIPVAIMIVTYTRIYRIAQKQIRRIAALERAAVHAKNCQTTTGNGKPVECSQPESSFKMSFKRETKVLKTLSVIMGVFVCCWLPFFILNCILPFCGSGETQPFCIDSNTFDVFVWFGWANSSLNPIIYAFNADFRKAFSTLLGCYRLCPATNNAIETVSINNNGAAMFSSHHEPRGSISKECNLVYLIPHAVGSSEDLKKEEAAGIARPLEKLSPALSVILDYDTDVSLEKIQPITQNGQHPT
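Inducible HEK293 T-REx D1 cells, force-coupled to calcium signalling, were plated at 4000 cells/well with tetracycline and held overnight at 30 C. After no-wash calcium dye loading, compound-evoked calcium rise over 180 s flagged agonists.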
TRHR agonist-1 = activates the human TRH receptor. P34981. TRHR cells, calcium flux fluo-8, FDSS agonist mode. activation, % at 2 µM. actives 0.18% (n = 360,000); in the data active = activation above about 30%; note: 0% is about no effect
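TRHR-expressing cells, plated overnight in medium with 10% serum, were loaded with fluo-8 calcium dye at room temperature. After a 10 s baseline, library compound was pin-added and calcium release was recorded kinetically (ex 480/em 530) as agonist response.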
D1 antagonist = human D1 dopamine receptor antagonism; actives 3.2% (n = 360,000); activity change, negative = inhibition, % at 10 µM; HEK293 TREx D1 cells, calcium flux, dopamine EC80; active compounds read low; P21728; in the data active = activity change below about -30%; note: % is set by controls: 0 for no effect and ±100 for the full control effect
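After overnight tetracycline induction at 30 C, force-coupled D1 HEK293 cells took up a no-wash calcium dye at room temperature. Compounds were added and monitored 180 s, and the response to EC80 dopamine was then recorded.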
TRHR enhancer-1 = allosteric enhancers of human TRH receptor; actives 0.66% (n = 360,000); AID 493056; enhancement, % at 2 µM; P34981; TRHR cells, fluo-8 calcium fluorescence, EC20 TRH enhancement; in the data active = enhancement above about 30%; note: 0% is about no effect
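Enhancer read-out: after compound pinning and an initial kinetic agonist-mode read, an EC20 of TRH (10 nM final) was injected and fluo-8 calcium signal (Ex 480/Em 530) followed at 1 s/cycle for 100 cycles in TRHR-expressing cells.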
GRP78 ERSR act = induces the endoplasmic reticulum stress response in human glioma cells | U87-MG GRP78 promoter luciferase reporter, 16 h | Potency, µM, for inactives: top-dose activation, hits mostly activators | actives 0.02% (n = 420,000) | AID 602332; note: potency is the fitted concentration of half-maximal effect; series mostly up to about 76 µM; % of control where 0% means no effect; nearly all actives have a fitted effect of over 35% in size
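ERSR induction read as luciferase luminescence (Bright-Glo, 10 min at room temperature) in stably transfected human U87-MG glioma cells exposed to compounds for 16 h, using GRP78 as sensor.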
D1 potentiator = potentiators of human D1 dopamine receptor | HEK293 TREx D1 cells, calcium flux, dopamine EC20 potentiation | potentiation, % at 10 µM | actives 0.036% (n = 360,000) | AID 504651; in the data active = potentiation above about 30%; note: 0% is about no effect
TRHR enhancer-2 = human TRH receptor allosteric enhancement confirmation; 970 tested, under 10 active; shares compounds with TRHR enhancer-1; activity change, negative = inhibition, % at 46.1 µM; AID 493076; TRH receptor cell assay, enhancer confirmation qHTS;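 note: compound effect scored on response to added TRH at EC20 of 10 nM; 0% is about no effect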
TRHR agonist-2 = confirmation of human TRH receptor agonists; Potency, µM (highest dose often 46.1 µM), for inactives: at the top dose activation, most hits filed as activators; TRHR-expressing cells, agonist activation read-out; shares compounds with TRHR enhancer-1; actives 8% (n = 970); AID 493078; note: potency is the fitted concentration of half-maximal effect; 0% is about no effect; nearly all actives have a fitted effect of over 75% in size
* = called active by the depositor; ? = inconclusive; . = no result given; ! = not confirmed by another sample. Unless noted, calls come from the whole dose curve; as a rule, active = well fitted curve in the direction sought with a large enough effect; inconclusive = small, poorly fitted or top-dose-only effect, or another doubt; inactive = no such curve, though single readings can be large; an effect the other way counts as inactive or inconclusive.

SMILES	D1 ag	TRHR agonist-1	D1 antagonist	TRHR enhancer-1	GRP78 ERSR act	D1 potentiator	TRHR enhancer-2	TRHR agonist-2
Cc1ccc(NC(=O)CSCC(=O)NCc2ccco2)cc1	3	0	-22	46*	-6%	-1	2	1%
Cc1ccc(S(=O)(=O)/N=C2\C=C(Nc3cccc(C(=O)O)c3)C(=O)c3ccccc32)c(C)c1	-2	-2	2	61*	-14%	1	-12	3%
O=C1CC(NC(=O)c2ccc(Cl)cc2)C(=O)N1 (configuration not stated)	1	0	1	-2	-1%	-5	.	.
Cc1ccc(S(=O)(=O)NCCC(=O)N2CC(C)OC(C)C2)cc1 (configuration not stated)	1	0	6	1	-6%	2	.	.
COc1cc(OC)cc(C(=O)NCCCCNC(=O)c2cc(OC)cc(OC)c2)c1	.	.	.	.	-4%	.	.	.
COc1ccc(COC(=O)C2=C(C)NC(=O)NC2c2ccccc2OC(C)C)cc1 (configuration not stated)	0	1	14	48*	-3%	4	-3	3%
COc1ccc(F)cc1S(=O)(=O)N1CCCC(C)C1 (configuration not stated)	0	0	5	13	-4%	-5	.	.
Cc1ccc(N2C(=O)N(CC(=O)N3CCc4ccccc43)C(=O)C2C)cc1 (configuration not stated)	.	.	.	.	2%	.	.	.
CCN1CCN(CCCN(Cc2ccco2)C(=S)Nc2ccc(Cl)c(C)c2)CC1	11	1	2	-1	1%	-4	.	.
CCc1cc2c(=O)n(-c3ccccc3)c(SCC(N)=O)nc2s1	1	0	2	3	-3%	3	.	.
N#CCCN(/N=C/c1cccnc1)C1=NS(=O)(=O)c2ccccc21	3	0	-8	4	-1%	4	.	.
CCOc1ccc(-c2c(C)nn3c(C)c(C(=O)NCc4ccc(Cl)cc4)cnc23)cc1OCC	-1	0	5	1	.	-2	.	.
CCOc1ccccc1N(CC(=O)N1CCOCC1)S(=O)(=O)c1ccc(SC)cc1	2	92*	20	-3	0%	-1	-7	2.1µM*
CCC1CC(C(=O)O)CC(=O)N1 (configuration not stated)	.	.	.	.	-2%	.	.	.
CS(=O)(=O)Nc1ccc(C(=O)Nc2ccc3c(c2)OCO3)cc1	4	0	-10	46*	7%	-3	-5	0%
CCOc1ccc(S(=O)(=O)NC2CCCCCC2)cc1	4	-1	-26	-7	-4%	-9	.	.
O=C(c1ccco1)[C@@H]1[C@@H]2C(=O)N(c3ccc(F)cc3)C(=O)[C@@H]2C2c3ccccc3C=CN21 (some centres not stated)	6	1	3	-5	.	3	.	.
C=CCNC(=O)C(=O)NCC1CCCN1CC (configuration not stated)	3	1	13	42*	-4%	0	-4	0%
COC(=O)c1ccc(Nc2cc(C)nc3ccccc23)cc1	3	-1	-16	-2	-2%	-8	.	.
O=C1C2C3CCC(C3)C2C(=O)N1c1ccc2ccccc2c1 (configuration not stated)	1	-1	-4	-5	0%	3	.	.
O=C(CN1CCC(C(=O)c2ccc3c(c2)OCCO3)CC1)Nc1ccccc1F	-1	0	-17	48*	-3%	-5	-9	1%
COc1ccc(Cl)cc1S(=O)(=O)NC(C)C(=O)NCCCn1ccnc1 (configuration not stated)	7	1	-9	67*	-5%	1	-2	-1%
CCOC1=C/C(=C/c2c(N)n3nc(CC(=O)N4CCCCC4)sc3nc2=O)C=CC1=O	17	61*	16	14	8%	2	13	16µM*
COc1cc(C2C(C#N)=C(N)Oc3cc(N(C)C)ccc32)cc2c1OCO2 (configuration not stated)	45*	45*	10	2	-3%	-1	3	?
CCOc1ccc(CN(C(=O)/C=C/c2ccco2)C2CCS(=O)(=O)C2)cc1 (configuration not stated)	0	41*	4	-8	1%	-1	1	1%
SMILES	D1 ag	TRHR agonist-1	D1 antagonist	TRHR enhancer-1	GRP78 ERSR act	D1 potentiator	TRHR enhancer-2	TRHR agonist-2
NC(=O)C1CCN(C(=O)c2ccc(Oc3cc(Cl)cc(Cl)c3)o2)CC1	6	-1	-6	21	-3%	3	.	.
O=[N+]([O-])/C=C\c1ccc(N2CCCC2)c(F)c1	127*	73*	18	-11	-12%	-12	-13	?
O=c1ccc(-c2nc3ccccc3n2Cc2ccc(Cl)cc2)c[nH]1	1	1	-7	49*	-3%	6	-7	1%
Cc1ccc2[nH]c(CCN(C)C)c(CC#N)c2c1	20	0	9	66*	-1%	-2	-6	?
CCOc1cccc(NC(=O)C2CC(=O)NC(=Nc3ccccc3)S2)c1 (configuration not stated)	3	0	-9	84*	-1%	2	0	2%
CC(=O)N/N=C/c1c(C)[nH]n(-c2ccccc2)c1=O	4	-1	-24	44*	0%	-9	-4	5%
C/C=C/c1ccc(OCCCCNCc2ccco2)c(OC)c1	17	0	3	69*	-5%	-3	?	?
O=C(CN1CCCc2ccccc21)N1CCc2ccccc21	0	0	18	0	3%	-2	.	.
COc1ccc(S(=O)(=O)NCCSc2ccc(C)cc2)cc1OC	14	-1	-21	4	4%	-7	.	.
Cc1ccc(S(=O)(=O)Nc2ccccc2-c2ccccc2NS(=O)(=O)c2ccc(C)cc2)cc1	2	0	-2	1	-2%	-5	.	.
COc1cc(/C=C(/C#N)C(=O)NC(C)c2ccccc2)cc(OC)c1O (configuration not stated)	95*	118*	4	0	-1%	1	8	21µM*
